Records with an inconclusive call do not appear. A number with no mark means an inactive call. Calls come from the whole dose curve; as a rule, active = well fitted inhibition curve with a large enough effect; inconclusive = small, poorly fitted or top-dose-only effect; inactive = flat fitted curve, though single readings scatter.
biological target: Calcium and integrin-binding protein 1 (Homo sapiens) (UniProt Q99828); test: Primary qHTS for Identification of Calcium Integrin Binding Protein 1 (CIB1) Competitor (AID 1508620); conditions: CIB1-GST / FITC-alphaIIb peptide fluorescence polarization; series mostly up to 114 µM; activity change, negative = inhibition: at the top concentration; note: top concentration of the series differs between compounds
Sequence (Q99828 whole entry, looked up): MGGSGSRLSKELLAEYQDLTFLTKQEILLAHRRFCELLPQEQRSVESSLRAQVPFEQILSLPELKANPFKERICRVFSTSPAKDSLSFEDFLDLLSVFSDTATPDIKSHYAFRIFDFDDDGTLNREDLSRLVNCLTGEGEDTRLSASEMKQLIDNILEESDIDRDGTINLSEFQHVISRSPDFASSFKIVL
Procedure, shortened: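 Fluorescence polarization competition: GST-tagged CIB1 (1 uM final) preincubated with compound 15 min at room temperature, then FITC-labelled alphaIIb peptide (100 nM final) added. After 15 min at room temperature, polarization read at Ex 480/Em 540.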
% is set by controls: 0 for no effect and ±100 for the full control effect.

**Q.** How did the “activity change, negative = inhibition” value turn out when O=[S+]([O-])(Nc1ccc(-c2nc3ccccc3[nH]2)cc1)c1ccc2c(c1)CCO2 was run?
**A.** Its value is 0.754%.

**Q.** How did the “activity change, negative = inhibition” value turn out when Cc1cc(C=CC#N)cc(C)c1Nc1nc(Nc2ccc3scnc3c2)c2[nH]cnc2n1 was run?
**A.** The value was -8.96%.

**Q.** Cc1ccc(-c2ccnn(CC(=O)N(C)C(C)c3ccco3)c2=O)cc1 (stereo not given) was tested. Which “activity change, negative = inhibition” value did it give?
**A.** Its value is -10.3%.

**Q.** With COc1cc2ncnc(N(C)Cc3csc(C)n3)c2cc1-c1ccc2c(c1)OCO2 as the molecule, how does the “activity change, negative = inhibition” value read?
**A.** The value was 0.265%.

**Q.** Which “activity change, negative = inhibition” value does the source give for O=C(Cc1ccccc1)Nc1ncnc2c1C(c1ccccc1)c1c(ccc3ccccc13)O2 (stereo not given) here?
**A.** The value was 7.96%.

**Q.** Which “activity change, negative = inhibition” value does the source give for COC(=O)c1ccccc1-c1ccc(/C=c2\sc3nc4cc(Br)cnc4n3c2=O)o1 here?
**A.** Its value is 82.8%.

**Q.** For Nc1ccccc1C(=O)NCc1ccco1, which “activity change, negative = inhibition” value is on record?
**A.** The value was 4.95%.

**Q.** How did the “activity change, negative = inhibition” value turn out when Cc1cnc(-c2ccccc2C(C)O)nc1NCc1ccc(-c2cccnc2)cc1 (stereo not given) was run?
**A.** Its value is -11.9%.

**Q.** Which “activity change, negative = inhibition” value does the source give for O=C1CCc2cc(S(=O)(=O)Nc3ccc(F)cc3)ccc2N1 here?
**A.** Its value is 8.76%.

**Q.** COc1cccc(C2c3c(ncn(-c4ccccc4SC)c3=N)Oc3ccc4ccccc4c32)c1 (stereo not given) was tested. Which “activity change, negative = inhibition” value did it give?
**A.** Its value is 8.09%.

**Q.** With NNC(=O)C(C(=O)OCc1ccccc1)c1ccccc1 (stereo not given) as the molecule, how does the “activity change, negative = inhibition” value read?
**A.** The value was -5.23%.

**Q.** Which “activity change, negative = inhibition” value does the source give for N#Cc1ccc(-c2ccc(=O)n(CC(=O)NCCc3ccccc3)n2)cc1 here?
**A.** Its value is -1.74%.

**Q.** Cc1ccc(OCCn2c(CCNC(=O)C3CCN(C(=O)OC(C)(C)C)CC3)nc3ccccc32)cc1 was tested. Which “activity change, negative = inhibition” value did it give?
**A.** Its value is -3.51%.

**Q.** Which “activity change, negative = inhibition” value does the source give for O=C(Nc1ncc(Cc2cccc(C(F)(F)F)c2)s1)c1ccc(-c2cccc([N+](=O)[O-])c2)o1 here?
**A.** Its value is -0.096%.

**Q.** For N=c1c2c(ccn1CCc1ccccc1)Oc1ccc3ccccc3c1C2c1ccccc1 (stereo not given), which “activity change, negative = inhibition” value is on record?
**A.** Its value is 14.2%.

**Q.** Cc1sc(NC(=O)Cc2ccc3c(c2)OCO3)nc1-c1ccc2c(c1)CCN2 was tested. Which “activity change, negative = inhibition” value did it give?
**A.** Its value is 4.34%.

**Q.** Which “activity change, negative = inhibition” value does the source give for N#Cc1nc(NCC(F)F)nc(Nc2cc(F)cc(F)c2)n1 here?
**A.** Its value is -1.65%.

**Q.** Which “activity change, negative = inhibition” value does the source give for N#CN1CCC(NC(=O)c2ccc(F)cc2)CC1 here?
**A.** The value was -2.65%.

**Q.** With O=S(=O)(Nc1cccc2cccnc12)c1ccccc1O as the molecule, how does the “activity change, negative = inhibition” value read?
**A.** Its value is -9.56%.

**Q.** For Oc1ccc(CCc2ccccc2F)c2cccnc12, which “activity change, negative = inhibition” value is on record?
**A.** Its value is -6.05%.

**Q.** With O=C1c2ccccc2C(=O)N1c1cccc2ccncc12 as the molecule, how does the “activity change, negative = inhibition” value read?
**A.** The value was -3.22%.

**Q.** How did the “activity change, negative = inhibition” value turn out when COc1ccc(-c2ccc(CNc3ccc(N4CCN(C(=O)OC(C)(C)C)CC4)cc3)o2)cc1 was run?
**A.** Its value is 0.961%.

**Q.** Which “activity change, negative = inhibition” value does the source give for COc1ccccc1C1=Nn2c(nnc2-c2ccccc2OC)SC1 here?
**A.** The value was 5.28%.

**Q.** With Cc1ccnc(NC(=S)N2CCN(c3ccc4ccccc4n3)CC2)c1 as the molecule, how does the “activity change, negative = inhibition” value read?
**A.** The value was -20.8%.

**Q.** Which “activity change, negative = inhibition” value does the source give for Cc1cc2c(s1)c1c(C)nn(Cc3ccc(F)cc3)c(=O)c1n2C here?
**A.** Its value is 3.78%.

**Q.** With O=C(Cn1nc(-c2ccc(C(F)(F)F)cc2)ccc1=O)NCCc1ccccc1 as the molecule, how does the “activity change, negative = inhibition” value read?
**A.** The value was 3.07%.

**Q.** COc1ccc(NC(=O)c2ccc(-c3nc4ccccc4[nH]3)cc2)cc1OC was tested. Which “activity change, negative = inhibition” value did it give?
**A.** The value was 6.3%.

**Q.** Which “activity change, negative = inhibition” value does the source give for Cc1cc(NS(=O)(=O)c2ccc(NC(=O)Cc3ccc(C)c(F)c3)cc2)no1 here?
**A.** Its value is -8.3%.

**Q.** With Cc1ccc(OCCn2c(CCNC(=O)C(C)(C)C)nc3ccccc32)cc1 as the molecule, how does the “activity change, negative = inhibition” value read?
**A.** Its value is 5.75%.

**Q.** How did the “activity change, negative = inhibition” value turn out when Cc1cc(C)nc(NC(=S)N2CCN(c3ccc(F)c(F)c3)CC2)c1 was run?
**A.** Its value is -1.52%.

**Q.** For Cc1ccc(OCCn2c(CCNC(=O)c3cccs3)nc3ccccc32)cc1, which “activity change, negative = inhibition” value is on record?
**A.** Its value is 0.657%.

**Q.** Which “activity change, negative = inhibition” value does the source give for CC(C)(C)c1ccc(C[C@H](C(=O)O)N2C(=O)c3ccc(C(=O)O)cc3C2=O)cc1 here?
**A.** Its value is 1.88%.

**Q.** Which “activity change, negative = inhibition” value does the source give for Cc1cccc(CNc2ncnc3ccc(-c4ccc5c(ccn5C)c4)cc23)c1 here?
**A.** Its value is 6.86%.

**Q.** How did the “activity change, negative = inhibition” value turn out when FC(F)(F)c1cccc(-c2nc(NCc3ccc(-c4ccnc(C(F)(F)F)c4)cc3)c3ccccc3n2)c1 was run?
**A.** Its value is 2.02%.

**Q.** For Cc1ccc(OCCn2c3c(c4ccccc42)CCN(C(=O)C2CCCCC2)C3)cc1, which “activity change, negative = inhibition” value is on record?
**A.** The value was 6.58%.

**Q.** How did the “activity change, negative = inhibition” value turn out when Cc1ccccc1C[C@H](C(=O)O)N1C(=O)c2ccc(C(=O)O)cc2C1=O was run?
**A.** Its value is 2.29%.

**Q.** For COc1cccc(C2c3c(ncn(Cc4cccs4)c3=N)Oc3ccc4ccccc4c32)c1 (stereo not given), which “activity change, negative = inhibition” value is on record?
**A.** The value was 5.93%.

**Q.** O=S(=O)(Nc1cccc2cccnc12)c1ccc(Br)s1 was tested. Which “activity change, negative = inhibition” value did it give?
**A.** Its value is -13.8%.

**Q.** For COc1cccc(C2c3c(ncn(-c4cccc(OC)c4)c3=N)Oc3ccc4ccccc4c32)c1 (stereo not given), which “activity change, negative = inhibition” value is on record?
**A.** The value was 8.33%.

**Q.** Which “activity change, negative = inhibition” value does the source give for NCCCCNc1ncnc2ccc(-c3ccc4c(c3)OCO4)cc12 here?
**A.** The value was -3.47%.
